Activity calls are given as the source filed them.
Assays:
[1] = binders of probe aFSTL3 on microarray, primary screen, stem cell growth factor project, biochemical, small-molecule microarray, fluorescence 635/667 (AID 1064); settings: higher = more signal;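 note: measures binding of the biotinylated anti-FSTL3 antibody to printed compounds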
[2] = binders from COS7 lysate, DM2A8 probe, primary screen, torsin A project, cell lysate, small-molecule microarray, fluorescence 635/667 (AID 1065); settings: higher = more signal, COS7 lysate expressing mutant human TOR1A
[3] = binders of probe aFGF2 on microarray, primary screen, stem cell growth factor project, biochemical, small-molecule microarray, fluorescence 635/667 (AID 1067); settings: higher = more signal;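 note: measures binding of biotinylated aFGF2 protein to printed compounds on slides; z-score merges feature fluorescence and signal-to-noise across triplicate slides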
[4] = binders of probe aFGF10 on microarray, primary screen, stem cell growth factor project, biochemical, small-molecule microarray, fluorescence 635/667 (AID 1071); settings: higher = more signal;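 note: score merges 667 nm spot intensity and signal to noise from triplicate slides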
[5] = molecular target: Neurogenic locus notch homolog protein 2 (Homo sapiens) (UniProt Q04721); assay: Notch2 binders on small-molecule microarrays, primary screen, biochemical, small-molecule microarray, 635 nm fluorescence, stem cell growth factors (AID 1073); settings: Notch2 binding, higher = more signal
Chain of Neurogenic locus notch homolog protein 2 (Homo sapiens) (Q04721 whole entry, looked up, canonical isoform): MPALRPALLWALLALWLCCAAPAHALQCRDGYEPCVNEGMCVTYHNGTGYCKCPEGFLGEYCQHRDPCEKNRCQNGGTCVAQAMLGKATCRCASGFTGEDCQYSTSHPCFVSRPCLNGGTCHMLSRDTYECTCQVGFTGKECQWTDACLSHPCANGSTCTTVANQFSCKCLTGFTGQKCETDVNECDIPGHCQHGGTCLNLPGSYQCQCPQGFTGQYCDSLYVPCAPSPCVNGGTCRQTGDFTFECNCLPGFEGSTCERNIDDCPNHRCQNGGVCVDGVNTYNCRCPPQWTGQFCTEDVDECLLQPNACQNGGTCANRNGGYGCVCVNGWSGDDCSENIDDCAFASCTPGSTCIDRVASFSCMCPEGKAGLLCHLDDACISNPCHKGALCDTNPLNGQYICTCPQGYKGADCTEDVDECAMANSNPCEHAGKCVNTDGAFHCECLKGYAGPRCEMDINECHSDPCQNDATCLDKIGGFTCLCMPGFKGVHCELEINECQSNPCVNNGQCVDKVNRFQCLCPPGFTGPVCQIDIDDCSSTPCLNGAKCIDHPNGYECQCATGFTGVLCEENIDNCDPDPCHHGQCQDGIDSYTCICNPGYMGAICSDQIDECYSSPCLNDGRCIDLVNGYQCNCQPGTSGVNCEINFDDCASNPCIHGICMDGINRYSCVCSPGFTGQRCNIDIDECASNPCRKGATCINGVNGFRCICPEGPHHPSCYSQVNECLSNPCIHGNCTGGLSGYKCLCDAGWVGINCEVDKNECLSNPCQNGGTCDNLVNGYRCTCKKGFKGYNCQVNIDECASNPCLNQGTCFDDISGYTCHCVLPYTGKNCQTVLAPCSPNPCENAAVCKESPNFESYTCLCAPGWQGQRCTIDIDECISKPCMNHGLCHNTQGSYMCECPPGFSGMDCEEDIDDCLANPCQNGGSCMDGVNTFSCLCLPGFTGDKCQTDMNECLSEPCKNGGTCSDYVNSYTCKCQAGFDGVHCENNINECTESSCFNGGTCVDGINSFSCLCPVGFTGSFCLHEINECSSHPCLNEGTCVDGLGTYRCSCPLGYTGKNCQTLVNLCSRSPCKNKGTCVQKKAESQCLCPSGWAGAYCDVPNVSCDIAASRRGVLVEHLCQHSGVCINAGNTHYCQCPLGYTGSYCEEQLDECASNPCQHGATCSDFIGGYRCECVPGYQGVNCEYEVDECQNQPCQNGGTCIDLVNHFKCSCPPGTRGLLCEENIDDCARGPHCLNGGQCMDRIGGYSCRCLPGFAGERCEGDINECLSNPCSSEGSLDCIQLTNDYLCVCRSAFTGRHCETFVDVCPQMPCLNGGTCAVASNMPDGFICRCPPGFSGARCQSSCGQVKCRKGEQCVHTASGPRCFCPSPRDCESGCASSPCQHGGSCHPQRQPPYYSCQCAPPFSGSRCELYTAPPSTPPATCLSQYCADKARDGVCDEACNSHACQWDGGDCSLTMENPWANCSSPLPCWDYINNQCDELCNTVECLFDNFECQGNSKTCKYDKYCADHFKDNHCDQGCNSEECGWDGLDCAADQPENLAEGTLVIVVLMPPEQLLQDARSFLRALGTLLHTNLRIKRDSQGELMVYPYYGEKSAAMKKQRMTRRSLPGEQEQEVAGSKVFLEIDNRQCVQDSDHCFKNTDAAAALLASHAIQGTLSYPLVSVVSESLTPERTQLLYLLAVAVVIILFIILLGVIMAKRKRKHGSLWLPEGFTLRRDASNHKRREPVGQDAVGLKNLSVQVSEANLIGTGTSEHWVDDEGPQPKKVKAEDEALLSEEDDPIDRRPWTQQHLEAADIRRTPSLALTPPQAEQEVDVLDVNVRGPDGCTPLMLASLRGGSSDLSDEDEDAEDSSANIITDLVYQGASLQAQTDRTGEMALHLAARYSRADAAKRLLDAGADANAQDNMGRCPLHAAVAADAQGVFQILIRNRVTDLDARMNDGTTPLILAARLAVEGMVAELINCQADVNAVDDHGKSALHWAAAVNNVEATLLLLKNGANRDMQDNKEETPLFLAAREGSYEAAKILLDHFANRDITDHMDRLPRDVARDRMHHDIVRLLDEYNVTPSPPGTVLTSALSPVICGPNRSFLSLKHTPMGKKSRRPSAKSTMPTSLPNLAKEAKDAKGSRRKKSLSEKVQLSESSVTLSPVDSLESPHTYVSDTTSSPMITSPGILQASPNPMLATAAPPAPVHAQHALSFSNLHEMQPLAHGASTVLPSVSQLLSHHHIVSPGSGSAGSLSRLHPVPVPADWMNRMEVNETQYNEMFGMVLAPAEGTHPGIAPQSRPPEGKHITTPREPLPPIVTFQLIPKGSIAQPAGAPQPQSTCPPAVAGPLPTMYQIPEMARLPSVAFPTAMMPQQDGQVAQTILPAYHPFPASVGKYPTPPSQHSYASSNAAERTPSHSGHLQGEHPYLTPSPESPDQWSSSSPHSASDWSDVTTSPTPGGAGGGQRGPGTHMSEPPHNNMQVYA

[6] = molecular target: Pro-neuregulin-1, membrane-bound isoform (Homo sapiens) (UniProt Q02297); assay: NRG1 binders on small-molecule microarrays, primary screen, psychiatric disease protein project, biochemical, small-molecule microarray, fluorescence 635/667 (AID 1075); settings: NRG1 binding, 635 nm fluorescence, higher = more signal;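 note: score combines 667 nm spot fluorescence with signal to noise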
Chain of Pro-neuregulin-1, membrane-bound isoform (Homo sapiens) (Q02297 whole entry, looked up, the tested form may be a part, canonical isoform): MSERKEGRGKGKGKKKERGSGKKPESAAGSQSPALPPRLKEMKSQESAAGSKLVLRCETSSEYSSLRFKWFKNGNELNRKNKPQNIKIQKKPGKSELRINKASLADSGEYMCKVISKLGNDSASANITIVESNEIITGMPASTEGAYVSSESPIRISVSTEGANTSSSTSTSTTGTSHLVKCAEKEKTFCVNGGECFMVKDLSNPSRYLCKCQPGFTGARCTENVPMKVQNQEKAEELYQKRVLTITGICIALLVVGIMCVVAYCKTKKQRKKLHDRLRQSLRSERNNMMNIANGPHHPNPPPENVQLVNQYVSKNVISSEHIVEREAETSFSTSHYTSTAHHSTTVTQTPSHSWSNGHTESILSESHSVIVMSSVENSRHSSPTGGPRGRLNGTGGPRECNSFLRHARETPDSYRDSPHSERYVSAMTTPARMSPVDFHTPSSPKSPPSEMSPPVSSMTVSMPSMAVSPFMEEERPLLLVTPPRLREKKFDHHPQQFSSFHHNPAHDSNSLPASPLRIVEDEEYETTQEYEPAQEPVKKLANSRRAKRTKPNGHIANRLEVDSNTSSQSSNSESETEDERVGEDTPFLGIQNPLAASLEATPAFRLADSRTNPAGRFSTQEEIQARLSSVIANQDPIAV

[7] = test system: Neuregulin-1 EGF-like domain; assay: binders of neuregulin-1 EGF-like domain, primary screen, biochemical, small-molecule microarray, 635 nm fluorescence (AID 1081); settings: small-molecule microarray binding, higher = more signal;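 note: binding of the protein to compounds printed on small-molecule microarray slides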
[8] = FRG1 promoter luciferase signal modulators, primary screen, FRG1 inhibition for FSHD, cell-based, C2C12 myotubes, firefly/Renilla luciferase, luminescence (AID 1084); settings: higher = more signal, called active from +8 up or from −8 down
[9] = binders of probe aFST on microarray, primary screen, stem cell growth factor project, biochemical, small-molecule microarray, fluorescence 635/667 (AID 1086); settings: higher = more signal;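 note: score merges 667 nm fluorescence with signal-to-noise of each printed compound spot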
[10] = binders of probe aHhip on microarray, primary screen, stem cell growth factor project, biochemical, small-molecule microarray, fluorescence 635/667 (AID 1087); settings: higher = more signal;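 note: score merges spot fluorescence at 667nm with spot signal to noise ratio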

| Compound | composite z-score [1] | composite z-score [2] | composite z-score [3] | composite z-score [4] | composite z-score [5] | composite z-score [6] | composite z-score [7] | z-score [8] | composite z-score [9] | composite z-score [10] |
| --- | --- | --- | --- | --- | --- | --- | --- | --- | --- | --- |
| N#Cc1ccc(C(O)C2C=CC3C(=O)N(c4ccccc4)C(=O)C3N2Nc2ccc([N+](=O)[O-])cc2)cc1 (stereo not given) | 0.561 | 0.31 | 0.139 | 0.863 | 1.58 | 1.77 | 1.28 | 0.498 (inactive) | 1.02 | -0.175 |
| COc1ccc([Si](C)(C)[C@H]2[C@H](CC(=O)N3Cc4ccccc4C[C@H]3CO)O[C@@]3(C(=O)N(Cc4cccc(N5C(=O)c6cccc7cccc5c67)c4)c4ccccc43)[C@@H]2C)cc1 | -0.581 | 0.847 | -0.0859 | 0.539 | 0.0297 | 0.997 | 1.03 | -2.61 (inactive) | 0.487 | -0.648 |
| COCCOC(=O)N1C(=O)[C@@]2(c3cc(C#CC4=CCCCC4)ccc31)[C@H](C(=O)N1CCc3cc(OC)c(OC)cc3C1)[C@H]1C(=O)O[C@H](c3ccccc3)[C@H](c3ccccc3)N1[C@@H]2c1ccc(O)cc1 | -0.0908 | 0.271 | 0.0216 | 1.15 | 1.5 | 1.79 | 1.25 | -0.514 (inactive) | 0.153 | 0.0515 |
| CN1C=C(C(=O)OCCS(C)(=O)=O)C(C(=O)OCCS(C)(=O)=O)=CC(CCCO)=CC1c1ccc(CN2CCCC2)cc1 (stereo not given) | 0.316 | 0.156 | 0.0126 | 1.11 | 1.25 | 2.02 | 1.35 | 0.226 (inactive) | 1.65 | 0.0053 |
| CC(C)C[C@@H]1NC(=O)[C@@H]2C[C@H](C(=O)NCCCC[N+](C)(C)C)[C@H](c3ccc(O)cc3)N2C1=O | -0.358 | 1.4 | -0.116 | 0.639 | 0.113 | 1.54 | 1.32 | 0.53 (inactive) | 0.221 | 0.319 |
| C[C@H]1NC(=O)C([C@@H](C)OCc2ccccc2)NC(=O)[C@@]23C(=O)N[C@@H](Cc4ccccc4)C2[C@H](C)[C@@]2(C)O[C@H]2C3/C=C/C/C=C\CNC1=O (stereo not given in full) | -0.265 | 0.0677 | -0.183 | 0.817 | -0.363 | -0.341 | 0.989 | 0.493 (inactive) | -0.407 | -0.0324 |
| O=C1O[C@H](c2ccccc2)[C@H](c2ccccc2)N2[C@H]1[C@@H](C(=O)NC[C@H](O)c1ccccc1)[C@]1(C(=O)Nc3ccc(C#CCCO)cc31)[C@H]2c1ccccc1OCCO | -0.211 | 0.307 | -0.141 | 0.453 | 0.253 | 1.25 | 1.34 | -0.0302 (inactive) | 0.152 | 0.0505 |
| C=C(COC)C(=O)CC[C@@H](OC(C)=O)c1ccc(OCCO)cc1 | 0.266 | 1.48 | -0.107 | 0.432 | 0.297 | -0.239 | 0.835 | -0.556 (inactive) | -0.25 | 0.347 |
| CCOC(=O)C1=C[C@@H](C(C)(C)C)N(S(=O)(=O)c2ccc(C)cc2)[C@H]1c1ccccc1Cl | 0.284 | 0.534 | 0.122 | 0.624 | 1.61 | 1.25 | 1.14 | -2.24 (inactive) | 1.07 | 0.0401 |
| CC(C)(C)N1CC=CC23O[C@@H]4/C=C\CCCOC(=O)C4[C@H]2C(=O)N(CCCCCCO)[C@@H]3C1=O (stereo not given in full) | 0.509 | -0.342 | -0.208 | -0.056 | -1.12 | 1.1 | 0.781 | -1.09 (inactive) | -0.392 | -0.0618 |
| C=CC[C@@]1(C(=O)N(C)C)N=C(c2ccc(OCCCO)cc2)O[C@@H]1c1ccccc1 | 0.733 | 1.13 | 0.0917 | 0.794 | 0.515 | 2.08 | 1.38 | -0.004 (inactive) | 0.598 | 0.109 |
| C=C(COC)C(=O)CC[C@@H](OC(=O)c1cccnc1)c1cccc(OCCO)c1 | 0.0424 | 0.759 | -0.0332 | 0.455 | -0.0967 | 0.851 | 0.762 | 0.587 (inactive) | 0.532 | -0.171 |
| C=CC[C@]1(C(=O)NCc2ccccc2)COC(c2ccc(OCCCO)cc2)=N1 | 2.17 | 2.12 | -0.008 | -0.588 | -0.813 | 1.09 | 0.521 | 0.235 (inactive) | 0.946 | -0.335 |
| C=CC[C@@]1(C(=O)O)N=C(c2ccc(OCCCO)cc2)O[C@@H]1c1ccccc1CN=[N+]=[N-] | -0.232 | 0.334 | -0.0518 | 0.744 | 0.955 | 1.79 | 1.08 | 4 (inactive) | 0.0959 | -0.007 |
| N#Cc1ccc(C(O)C2C=CC3C(=O)NC(=O)C3N2Nc2ccccn2)cc1 (stereo not given) | -0.0872 | -0.013 | -0.0692 | 0.311 | 0.905 | 1.41 | 0.511 | -0.0581 (inactive) | 0.12 | 0.113 |
| CC(C)CNC(=O)[C@@H]1c2ccccc2C(=O)N(Cc2ccccc2)[C@H]1c1ccc(CO)cc1 | 1.12 | 0.886 | 0.0173 | -0.0403 | -1.04 | 0.935 | 0.76 | -0.504 (inactive) | -0.469 | -0.118 |
| CC(C)C(=C=CC[C@@H](O)c1ccc(OCCO)cc1)CCO | -0.226 | -0.0605 | -0.128 | 0.127 | -0.0765 | 0.346 | 0.402 | 0.0636 (inactive) | -0.315 | 0.0505 |
| COc1ccc(NN2C(C(O)c3cc(C(F)(F)F)cc(C(F)(F)F)c3)C=CC3C(=O)N(C4CCCCC4)C(=O)C32)cc1 (stereo not given) | 0.844 | 0.301 | 0.483 | 0.397 | 1.37 | 1.02 | 1.11 | -0.68 (inactive) | 1.36 | 1.67 |
| C=CCC(OC(C)=O)[C@@H]1[C@@H](N(Cc2ccc(-c3ccccc3)cc2)C(=O)c2ccc(-c3ccccc3)cc2)c2cc(OCCCO)ccc2N1C(=O)c1ccc2ccccc2n1 (stereo not given in full) | 0.0997 | 0.185 | -0.0945 | 0.0767 | -0.332 | 0.211 | -0.359 | -0.0161 (inactive) | 0.212 | 0.347 |
| COC(=O)[C@@]1(Cc2ccc(F)cc2)[C@H]2c3cc(C(=O)N4CCCC4)n(CCO)c3C[C@H]2CN1C(=O)c1ccccc1 | 0.0451 | -0.124 | 0.153 | 0.603 | 1.64 | 1.06 | 1.26 | 0.383 (inactive) | 0.537 | 0.628 |
| COCCOC(=O)N1C(=O)[C@@]2(c3cc(C#CCC(C(=O)OC)C(=O)OC)ccc31)[C@H](c1ccc(OCCO)cc1)N1[C@H](c3ccccc3)[C@H](c3ccccc3)OC(=O)[C@H]1[C@@H]2C(=O)N1CCCCCCC1 | 3.74 | 1.64 | 0.671 | 0.304 | 1.37 | 0.812 | 1.3 | 0.562 (inactive) | 3.32 | 3.43 |
| C=CCC(OC(C)=O)[C@@H]1[C@@H](N(Cc2cc3ccccc3o2)C(=O)Cc2ccc(OC)cc2)c2cc(OCCCO)ccc2N1C(=O)Cc1ccc2ccccc2c1 (stereo not given in full) | 0.0169 | -0.94 | -0.0348 | -0.377 | -0.368 | -0.359 | 0.331 | -0.906 (inactive) | 0.0598 | 0.0505 |
| O=C1O[C@@H](c2ccccc2)[C@@H](c2ccccc2)N2[C@@H](c3ccc(O)cc3)[C@]3(C(=O)Nc4ccc(C#CC5=CCCCC5)cc43)[C@@H](C(=O)N3CCCCCCC3)[C@H]12 | 2.95 | 0.905 | 0.347 | 0.294 | 0.861 | 0.705 | 1.3 | -1.38 (inactive) | 2.44 | 0.271 |
| O=C1OCCC/C=C\[C@H]2OC34C=CCN(Cc5ccccc5)C(=O)[C@H]3N(CCCCCO)C(=O)[C@@H]4C12 (stereo not given in full) | 0.566 | -0.079 | -0.147 | -0.0433 | -1.12 | 1.05 | 0.387 | 2.92 (inactive) | -0.693 | -0.116 |

From PubChem BioAssay
